Test in all cases: DAPPL (digital affinity profiling via proximity ligation, sequencing); 10 mM Tris-HCl pH 7.5, 50 mM NaCl, 1 mM DTT, 4% glycerol, room temperature, 30 min; GST-TFs on glutathione beads, 16-mer random dsDNA library, 0.1% formaldehyde crosslink after washing; high values mean tight binding
Holding throughout (settings): protein: recombinant; tags: N-terminal GST; dsDNA, one strand shown

In one test the target is T1, ERF (Homo sapiens, UniProt P50548 1-548).
T1 sequence: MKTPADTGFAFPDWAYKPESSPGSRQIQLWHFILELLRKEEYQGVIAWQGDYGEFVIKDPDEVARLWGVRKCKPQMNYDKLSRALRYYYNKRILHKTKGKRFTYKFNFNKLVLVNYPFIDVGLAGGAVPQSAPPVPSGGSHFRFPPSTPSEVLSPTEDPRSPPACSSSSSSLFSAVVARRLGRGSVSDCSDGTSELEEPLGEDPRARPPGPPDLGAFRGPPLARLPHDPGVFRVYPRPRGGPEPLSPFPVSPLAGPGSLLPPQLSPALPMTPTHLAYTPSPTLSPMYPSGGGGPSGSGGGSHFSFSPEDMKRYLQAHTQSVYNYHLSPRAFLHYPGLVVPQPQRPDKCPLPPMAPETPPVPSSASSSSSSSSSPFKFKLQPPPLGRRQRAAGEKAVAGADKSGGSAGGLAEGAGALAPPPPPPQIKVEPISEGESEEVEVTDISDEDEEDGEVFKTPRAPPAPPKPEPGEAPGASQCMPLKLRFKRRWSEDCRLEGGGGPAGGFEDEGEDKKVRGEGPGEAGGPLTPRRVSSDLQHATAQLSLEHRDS
Put shortly: (§1)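 Each value of binding signal is a hexamer's read frequency for a factor divided by the same hexamer's frequency in the tag-only sample. Barcoded, bead-captured GST fusions of human transcription factors made in yeast were pooled with that sample and incubated with 200 nmole of a random double-stranded 16-mer DNA library in Tris/NaCl/DTT/glycerol buffer at room temperature for 30 min. Washing, 0.1% formaldehyde crosslinking, proximity ligation, PCR and Illumina NextSeq500 sequencing followed.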

A further test concerns the target T2, ETV3L (Homo sapiens, UniProt Q6ZN32 1-361).
T2 sequence: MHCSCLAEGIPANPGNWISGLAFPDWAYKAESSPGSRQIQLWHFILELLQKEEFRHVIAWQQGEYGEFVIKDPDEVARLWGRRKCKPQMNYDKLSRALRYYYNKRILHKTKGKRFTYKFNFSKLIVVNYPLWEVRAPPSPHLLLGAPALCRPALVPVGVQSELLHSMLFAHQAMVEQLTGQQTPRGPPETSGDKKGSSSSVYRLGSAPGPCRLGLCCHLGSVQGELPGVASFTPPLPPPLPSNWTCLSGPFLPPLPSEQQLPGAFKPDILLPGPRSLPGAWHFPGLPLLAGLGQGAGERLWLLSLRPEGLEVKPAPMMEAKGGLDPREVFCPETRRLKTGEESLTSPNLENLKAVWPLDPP
Put shortly: as §1

In another test the target is T3, ETS2 (Homo sapiens, UniProt P15036 1-469).
T3 sequence: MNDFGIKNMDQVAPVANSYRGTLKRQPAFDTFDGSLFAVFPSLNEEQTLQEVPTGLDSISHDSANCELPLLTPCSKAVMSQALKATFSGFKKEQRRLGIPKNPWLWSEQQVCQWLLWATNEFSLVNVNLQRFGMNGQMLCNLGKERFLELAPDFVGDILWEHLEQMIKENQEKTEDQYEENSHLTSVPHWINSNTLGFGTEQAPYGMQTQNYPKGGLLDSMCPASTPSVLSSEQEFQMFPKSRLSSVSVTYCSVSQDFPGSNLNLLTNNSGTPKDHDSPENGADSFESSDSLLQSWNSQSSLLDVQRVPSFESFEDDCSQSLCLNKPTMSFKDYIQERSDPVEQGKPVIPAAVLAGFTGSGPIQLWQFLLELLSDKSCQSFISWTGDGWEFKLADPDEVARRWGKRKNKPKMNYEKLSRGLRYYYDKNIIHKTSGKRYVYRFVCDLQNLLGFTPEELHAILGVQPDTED
Put shortly:
as §1

The target in a further test is T4, SPDEF (Homo sapiens, UniProt O95238 1-335).
T4 sequence: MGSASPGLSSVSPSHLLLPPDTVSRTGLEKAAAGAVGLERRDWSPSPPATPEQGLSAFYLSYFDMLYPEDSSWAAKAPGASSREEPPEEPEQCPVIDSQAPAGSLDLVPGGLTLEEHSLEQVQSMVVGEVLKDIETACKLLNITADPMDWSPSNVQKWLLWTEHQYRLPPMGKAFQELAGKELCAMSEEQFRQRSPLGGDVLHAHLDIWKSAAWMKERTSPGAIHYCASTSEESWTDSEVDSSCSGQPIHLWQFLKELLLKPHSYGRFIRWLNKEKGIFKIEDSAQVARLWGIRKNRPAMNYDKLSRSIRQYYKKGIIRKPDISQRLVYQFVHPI
Put shortly:
as §1

Another test deals with T5, ETV7 (Homo sapiens, UniProt Q9Y603 1-341).
T5 sequence: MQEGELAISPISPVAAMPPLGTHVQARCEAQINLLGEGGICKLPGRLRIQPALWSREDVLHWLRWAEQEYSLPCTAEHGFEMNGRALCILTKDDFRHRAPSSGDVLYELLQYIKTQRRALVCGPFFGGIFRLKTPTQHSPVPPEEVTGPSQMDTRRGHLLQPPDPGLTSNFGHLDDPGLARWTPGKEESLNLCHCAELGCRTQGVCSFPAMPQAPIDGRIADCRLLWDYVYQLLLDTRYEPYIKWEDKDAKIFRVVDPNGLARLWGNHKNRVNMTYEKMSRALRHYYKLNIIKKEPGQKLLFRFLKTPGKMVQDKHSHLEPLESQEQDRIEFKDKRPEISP
Put shortly:
as §1

A further test concerns the target T6, ELF5 (Homo sapiens, UniProt Q9UKW6-2 1-255).
T6 sequence: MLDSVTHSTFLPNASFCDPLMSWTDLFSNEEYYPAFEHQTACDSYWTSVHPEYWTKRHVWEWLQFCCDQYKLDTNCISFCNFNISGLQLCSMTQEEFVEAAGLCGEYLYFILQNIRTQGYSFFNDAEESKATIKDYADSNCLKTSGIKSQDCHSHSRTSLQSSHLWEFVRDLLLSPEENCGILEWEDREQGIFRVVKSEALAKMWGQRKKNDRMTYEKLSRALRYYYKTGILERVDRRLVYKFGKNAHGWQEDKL
An outline of the steps:
as §1

Another test concerns the target T7, ETV3 (Homo sapiens, UniProt P41162-2 1-143).
T7 sequence: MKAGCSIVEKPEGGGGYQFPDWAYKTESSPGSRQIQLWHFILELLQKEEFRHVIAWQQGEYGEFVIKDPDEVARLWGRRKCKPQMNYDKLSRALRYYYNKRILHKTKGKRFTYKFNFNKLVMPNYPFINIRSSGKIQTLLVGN
An outline of the steps: as §1

The target of another test is ETV6 (Homo sapiens, UniProt P41212 1-452). Put shortly: as §1
Chain of ETV6 (P41212 whole entry): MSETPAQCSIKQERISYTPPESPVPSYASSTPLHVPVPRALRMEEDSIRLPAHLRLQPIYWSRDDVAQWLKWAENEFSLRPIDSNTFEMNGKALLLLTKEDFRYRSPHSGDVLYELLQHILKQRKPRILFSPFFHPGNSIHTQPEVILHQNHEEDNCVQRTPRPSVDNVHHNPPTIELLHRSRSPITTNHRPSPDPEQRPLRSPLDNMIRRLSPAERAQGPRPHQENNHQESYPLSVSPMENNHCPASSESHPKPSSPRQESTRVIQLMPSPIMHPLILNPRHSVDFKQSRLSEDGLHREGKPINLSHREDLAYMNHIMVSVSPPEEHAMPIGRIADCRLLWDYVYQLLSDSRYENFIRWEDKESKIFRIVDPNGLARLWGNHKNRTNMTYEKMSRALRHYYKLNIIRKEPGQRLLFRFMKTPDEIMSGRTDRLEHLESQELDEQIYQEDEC

For GAACCC, the binding signal in the test with ERF was 1.03 fold enrichment (6-mer frequency, TF over GST control); with ETV3L it was 1.19 fold enrichment (6-mer frequency, TF over GST control); with ETS2, 1.13 fold enrichment (6-mer frequency, TF over GST control); in the test with SPDEF, 1.17 fold enrichment (6-mer frequency, TF over GST control); in the test with ETV7, 1.16 fold enrichment (6-mer frequency, TF over GST control); with ELF5, 1.14 fold enrichment (6-mer frequency, TF over GST control). In addition, the binding signal is 1.07 fold enrichment (6-mer frequency, TF over GST control) in the test with ETV3 and 1.21 fold enrichment (6-mer frequency, TF over GST control) with ETV6.
As to GAAGTT, the binding signal with ERF is 1.47 fold enrichment (6-mer frequency, TF over GST control); with ETV3L, 1.64 fold enrichment (6-mer frequency, TF over GST control); with ETS2, 1.71 fold enrichment (6-mer frequency, TF over GST control); with SPDEF it was 1.56 fold enrichment (6-mer frequency, TF over GST control); with ETV7 it was 1.65 fold enrichment (6-mer frequency, TF over GST control); with ELF5, 2 fold enrichment (6-mer frequency, TF over GST control). In addition, the binding signal is 1.7 fold enrichment (6-mer frequency, TF over GST control) with ETV3 and 1.93 fold enrichment (6-mer frequency, TF over GST control) with ETV6.
As for TCTCGC, the binding signal with ERF is 1.75 fold enrichment (6-mer frequency, TF over GST control); in the test with ETV3L, 1.81 fold enrichment (6-mer frequency, TF over GST control); in the test with ETS2 it was 1.91 fold enrichment (6-mer frequency, TF over GST control); in the test with SPDEF it was 1.63 fold enrichment (6-mer frequency, TF over GST control); in the test with ETV7, 1.68 fold enrichment (6-mer frequency, TF over GST control); in the test with ELF5 it was 1.71 fold enrichment (6-mer frequency, TF over GST control). Further, the binding signal was 1.79 fold enrichment (6-mer frequency, TF over GST control) with ETV3 and 1.62 fold enrichment (6-mer frequency, TF over GST control) with ETV6.
Turning to AAGAAT, the binding signal with ERF was 1.2 fold enrichment (6-mer frequency, TF over GST control); with ETV3L it was 1.15 fold enrichment (6-mer frequency, TF over GST control); with ETS2, 1.11 fold enrichment (6-mer frequency, TF over GST control); with SPDEF, 1.07 fold enrichment (6-mer frequency, TF over GST control); with ETV7 it was 1.1 fold enrichment (6-mer frequency, TF over GST control); in the test with ELF5, 1.15 fold enrichment (6-mer frequency, TF over GST control). For the same sequence, the binding signal was 1.14 fold enrichment (6-mer frequency, TF over GST control) with ETV3 and 1.08 fold enrichment (6-mer frequency, TF over GST control) with ETV6.
Turning to CCGGAA, the binding signal with ERF is 4.48 fold enrichment (6-mer frequency, TF over GST control); in the test with ETV3L, 5.28 fold enrichment (6-mer frequency, TF over GST control); with ETS2, 5.63 fold enrichment (6-mer frequency, TF over GST control); with SPDEF, 6.22 fold enrichment (6-mer frequency, TF over GST control); with ETV7 it was 5.01 fold enrichment (6-mer frequency, TF over GST control); with ELF5 it was 6.42 fold enrichment (6-mer frequency, TF over GST control). The binding signal with ETV3 was 6.2 fold enrichment (6-mer frequency, TF over GST control); with ETV6 it was 6.11 fold enrichment (6-mer frequency, TF over GST control).
For CCCACA, the binding signal was 1.12 fold enrichment (6-mer frequency, TF over GST control) with ERF; 1.1 fold enrichment (6-mer frequency, TF over GST control) in the test with ETV3L; 1.13 fold enrichment (6-mer frequency, TF over GST control) with ETS2; 1.22 fold enrichment (6-mer frequency, TF over GST control) with SPDEF; 1.05 fold enrichment (6-mer frequency, TF over GST control) with ETV7; 1.13 fold enrichment (6-mer frequency, TF over GST control) with ELF5. Besides, the binding signal with ETV3 was 1.1 fold enrichment (6-mer frequency, TF over GST control); with ETV6 it was 1.14 fold enrichment (6-mer frequency, TF over GST control).
Regarding CAACAC, the binding signal is 1.16 fold enrichment (6-mer frequency, TF over GST control) in the test with ERF; 1.13 fold enrichment (6-mer frequency, TF over GST control) with ETV3L; 1.13 fold enrichment (6-mer frequency, TF over GST control) in the test with ETS2; 1.13 fold enrichment (6-mer frequency, TF over GST control) in the test with SPDEF; 1.13 fold enrichment (6-mer frequency, TF over GST control) with ETV7; 1.1 fold enrichment (6-mer frequency, TF over GST control) with ELF5. Besides, the binding signal in the test with ETV3 was 1.15 fold enrichment (6-mer frequency, TF over GST control); with ETV6, 1.11 fold enrichment (6-mer frequency, TF over GST control).
With CCTGTA, the binding signal with ERF was 1.24 fold enrichment (6-mer frequency, TF over GST control); with ETV3L, 1.22 fold enrichment (6-mer frequency, TF over GST control); in the test with ETS2 it was 1.15 fold enrichment (6-mer frequency, TF over GST control); in the test with SPDEF, 1.36 fold enrichment (6-mer frequency, TF over GST control); with ETV7 it was 1.21 fold enrichment (6-mer frequency, TF over GST control); in the test with ELF5, 1.43 fold enrichment (6-mer frequency, TF over GST control). Moreover, the binding signal with ETV3 is 1.35 fold enrichment (6-mer frequency, TF over GST control); with ETV6, 1.18 fold enrichment (6-mer frequency, TF over GST control).
For ATCTAC, the binding signal with ERF is 1.44 fold enrichment (6-mer frequency, TF over GST control); with ETV3L, 1.36 fold enrichment (6-mer frequency, TF over GST control); in the test with ETS2, 1.32 fold enrichment (6-mer frequency, TF over GST control); in the test with SPDEF, 1.24 fold enrichment (6-mer frequency, TF over GST control); with ETV7 it was 1.21 fold enrichment (6-mer frequency, TF over GST control); with ELF5, 1.3 fold enrichment (6-mer frequency, TF over GST control). Besides, the binding signal with ETV3 was 1.2 fold enrichment (6-mer frequency, TF over GST control); with ETV6, 1.29 fold enrichment (6-mer frequency, TF over GST control).

For the origin of these results see article PMC7862700, “An all-to-all approach to the identification of sequence-specific readers for epigenetic DNA modifications on cytosine”.
